Test results taken from PubChem BioAssay (Tox21).
Inconclusive results are not listed. Unmarked numbers belong to inactive results. Activity calls are given as the source filed them. Calls come from the whole dose curve.

Biological target: Muscarinic acetylcholine receptor M1 (Homo sapiens) (UniProt P11229)
Test: Cholinergic receptor muscarinic 1 (CHRM1) small molecule antagonists, cell-based qHTS assay (AID 1963588); note: nearly all actives have a fitted effect of over 40% in size
Details: CHRM1-CHO antagonist mode, calcium flux fluorescence; series mostly up to 61.5 µM; activity, negative = inhibition: at the top concentration
Text: National Center for Advancing Translational Sciences [NCATS]
Division of Preclinical Innovation [DPI]
U.S. Environmental Protection Agency [EPA]
National Institutes of Environmental Health Sciences [NIEHS]
National Toxicology Program [NTP]
U.S. Food and Drug Administration [FDA]
The CHRM1 is a muscarinic receptor. This receptor plays a crucial role in learning and memory processes and has long been identified as a promising therapeutic target for the improvement of cognitive decline in Alzheimer's disease (AD). The CHRM1-CHO cell line stably expressing human muscarinic acetylcholine receptor M1 (CHRM1) can be used for screening agonists and antagonists of interactions between CHRM1 and its ligands. The CHRM1-CHO Calcium Flux Assay is a homogeneous fluorescence-based assay for detecting the intracellular calcium level using FDSS kinetic plate reader system.
Tox21 Assay Protocol Summary:
CHRM1-CHO cells were dispensed at 1000 cells/3uL/well in 1536-well black-clear bottom plates using a Multidrop Dispenser. After the assay plates were incubated at a 37 C/5% CO2 incubator for 18 h, 3 uL of Dye Loading Buffer was transferred to the assay plate by a Flying Reagent Dispenser. The assay plates were incubated at 37 C for 1h. For antagonist mode, 23 nL of compounds dissolved in DMSO, positive controls or DMSO only was transferred to the assay plate by a pin tool. After 5 min incubation at room temperature, 1.5 uL of acetylcholine at 50nM was added to each well. The fluorescence intensity in the plates was measured using FDSS 7000EX kinetic plate reader for 3 min at 1 sec intervals. Each test compound was measured at 15 concentrations in three independent runs.
% is set by controls: 0 for no effect and ±100 for the full control effect; potency is the fitted concentration of half-maximal effect.

Chain of Muscarinic acetylcholine receptor M1 (Homo sapiens) (P11229 whole entry, looked up): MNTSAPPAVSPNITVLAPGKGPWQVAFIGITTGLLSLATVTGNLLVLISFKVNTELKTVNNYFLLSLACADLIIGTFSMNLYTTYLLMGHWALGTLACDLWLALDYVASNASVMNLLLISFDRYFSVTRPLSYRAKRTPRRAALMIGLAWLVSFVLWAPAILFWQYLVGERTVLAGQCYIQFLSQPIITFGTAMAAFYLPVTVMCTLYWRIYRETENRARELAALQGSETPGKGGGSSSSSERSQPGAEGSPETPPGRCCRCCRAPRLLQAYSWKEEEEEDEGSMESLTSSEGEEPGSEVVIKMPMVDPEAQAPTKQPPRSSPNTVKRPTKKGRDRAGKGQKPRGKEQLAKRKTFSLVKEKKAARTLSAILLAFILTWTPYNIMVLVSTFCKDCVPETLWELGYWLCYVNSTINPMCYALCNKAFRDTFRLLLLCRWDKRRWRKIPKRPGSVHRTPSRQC

SMILES	activity, negative = inhibition	Potency
O=c1[nH]cnc2ccccc12	-3.28%	
CC(C)(C)c1nnc(NS(=O)(=O)c2ccccc2)s1	-8.56% [at 28.3 µM]	
ICCc1ccccc1	1.1%	
CO/N=C(\C(=O)N[C@@H]1C(=O)N2C(C(=O)O)=C(CSc3nc(=O)c(O)nn3C)CS[C@H]12)c1csc(N)n1		0.516 µM (active)
Cc1cc(Br)ccc1NC(=O)CCl	-11.3%	
CC(C)C(=O)OCc1ccccc1	25.7%	
CCCCCCCCCCCCCc1ccccc1	-2.6% [at 28.3 µM]	
O=C(OCc1ccccc1)C(=O)OCc1ccccc1	-25.9%	
CCCCCCCCCC(=O)OCC	-5.14%	
Cn1cccc1	7.04%	
CC(=O)NC(=O)c1ccccc1O	-15.9% [at 28.3 µM]	
CC(C)=CCC[C@@](C)(O)[C@H]1CC=C(C)CC1	-5.78% [at 28.3 µM]	
N#CCc1ccc(Cl)cc1Cl	-5.56%	
CCCCCCC(CO)CCCC (stereo not given)	13.9%	
CC(C)C[C@@H]1[C@H](c2ccccc2)OC(=O)N1CCCN1CCCCCC1	-31.4% [at 28.3 µM]	
Cc1cccc2sc(N)nc12	2.59%	
CCc1cccc(C)c1	2.98%	
c1ccc(CCCc2ccccn2)cc1	-35.5%	
O=C(O)c1cccc(O)c1	1.19%	
Oc1ccc(C2CNCCc3c2cc(O)c(O)c3Cl)cc1 (stereo not given)	16.2% [at 28.3 µM]	

SMILES	activity, negative = inhibition	Potency
O=C(COCCOCCOCC(=O)Nc1c(I)cc(I)c(C(=O)O)c1I)Nc1c(I)cc(I)c(C(=O)O)c1I	-2.87% [at 28.3 µM]	
O=C(O)Cc1ccc2c(c1)C(=O)c1ccccc1CO2	9.34% [at 28.3 µM]	
O=C(c1ccccc1)c1ccc(Cl)cc1	2.97%	
CC(C)=CC(=O)O	-23.7%	
CC12CCCC=C1C(=O)OC2=O (stereo not given)	-7.11%	
CC(C)c1cc(C(C)C)cc(C(C)C)c1	18.6%	
Cc1cc(CCCOc2c(C)cc(-c3noc(C(F)(F)F)n3)cc2C)on1	-1.17% [at 28.3 µM]	
CC(C)(C)c1n[nH]c(=S)n(N)c1=O	8.83%	
CC(C)c1ccc2oc3nc(N)c(C(=O)O)cc3c(=O)c2c1	0.846% [at 28.3 µM]	
COCCCCCCCCOCCC[Si](C)(O[Si](C)(C)C)O[Si](C)(C)C	-4.32%	
O=C(c1ccc(O)cc1)c1ccc(Cl)cc1	-20.6%	
CC(=O)c1cccnc1	4.94%	
O=C(CCc1ccc(O)cc1)c1c(O)cc(O)cc1O	2.1%	
O=C(NS(=O)(=O)/C=C/c1ccccc1)c1ccc(F)cc1Cl	13.4%	
CCCCCOc1ccc(C2SC(=O)NC2=O)cc1OCC (stereo not given)	24.8% [at 28.3 µM]	
CCCCCCCCC1CO1 (stereo not given)	-5.02%	
CC1(C)CC(N)CC(C)(C)N1	12.8%	
CC/C=C(\C)C=O	2.22%	
CC(NC(CCc1ccccc1)C(=O)O)C(=O)N1C(=O)N(C)CC1C(=O)O (stereo not given)	12.2% [at 28.3 µM]	
CN1CCN(N)CC1	23.2% [at 28.3 µM]	
